Results as given in PubChem BioAssay (NCATS).
Values joined by “and” are separate entries in the source; they are usually repeats but may differ in a detail not shown here. Identical values can stand only once. Records with an inconclusive call do not appear. Active and inactive are the calls of the source. Calls follow the shape of the dose curve; as a rule, active = well fitted cell-killing curve with a large enough effect; inconclusive = small, poorly fitted or top-dose-only effect, or effect the other way; inactive = flat fitted curve, though single readings scatter. *1 amine or outer side, *2 acyl side, *3 side chain or, on linkers, in order; H or OH if unused. Where a SMILES comes first, the peptide text is derived from it. Bridges are numbered along the chain shown (N, C = ends). X6 = O=C(CCC[*:2])[*:1]

What was measured:
Experiment in all cases: Primary qHTS to identify gynecologic anti-cancer compounds using libraries of approved drugs and bioactive compounds (AID 1345084); also: nearly all actives have a fitted effect of over 55% in size
Details in all cases: Gynecologic cancer cell panel viability, ATPlite luminescence, 48 h; series mostly up to 57.5 µM
[1] = test system: JEG-3
Method in brief: (§1)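 48 h compound exposure at 37 C, 5% CO2; five-point qHTS. ATPlite luminescence readout of cell ATP.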

[2] = test system: OV90
Method in brief: as §1

[3] = test system: PA-1
Method in brief: as §1

[4] = test system: SKOV3
Method in brief: as §1

[5] = test system: Tov-21-G
Method in brief: as §1

[6] = test system: Tov112D
Method in brief: as §1
% is scaled to controls: 0 for no effect and ±100 for the full control effect; potency is read from the fitted curve at half-maximal effect.

COc1c(C)c2c(c(O)c1C/C=C(\C)CC/C=C(\C)CCC(=O)O)C(=O)OC2
inactive: Potency [1] | Potency [2] | Potency [3] | Potency [4] | Potency [5] | Potency [6]

O=C(NN1CCCCC1)c1nn(-c2ccc(Cl)cc2Cl)c(-c2ccc(C#Cc3ccc(C(F)(F)F)cc3)s2)c1CNS(=O)(=O)N1CCCC1
inactive: Potency [1] | Potency [2] | Potency [3] | Potency [4] | Potency [5] | Potency [6]

COC1C=C([C@@H]2CC=C3[C@@]4(C)C(CC[C@]32C)[C@@]2(C)C=CC(=O)C(C)(C)C2C[C@H]4OC(C)=O)C(=O)O1 (stereo partly drawn)
inactive: Potency [1] | Potency [2] | Potency [3] | Potency [4] | Potency [5] | Potency [6]

C=C1C[C@@]23CC[C@@H]4[C@](C)(C(=O)O)CCC[C@@]4(C)C2=CC[C@H]1C3
inactive: Potency [1] | Potency [2] | Potency [3] | Potency [4] | Potency [5] | Potency [6]

C[C@@H]1CC[C@]2(C)C3(C)CC[C@@]2(OC3=O)[C@@]12C[C@H](c1ccoc1)OC2=O
inactive: Potency [1] | Potency [2] | Potency [3] | Potency [4] | Potency [5] | Potency [6]

CO[C@@H]1CC[C@H](OC[C@]2(COC(=O)c3ccc(C)[nH]3)[C@H](OC(C)=O)CC[C@@]3(C)[C@@H]4CC=C(C)[C@@H](C5=C(O)C(=O)OC5O)[C@]4(C)CC[C@@H]32)O[C@H]1C (stereo partly drawn)
inactive: Potency [1] | Potency [2] | Potency [3] | Potency [4] | Potency [5] | Potency [6]

C[C@@H]1CC[C@H]2C(C)(C)[C@H](O)[C@H](O)C[C@]2(C)[C@@]12Cc1c(O)cc3c(c1O2)CNC3=O
inactive: Potency [1] | Potency [2] | Potency [3] | Potency [4] | Potency [5] | Potency [6]

CCC(C)/C=C(C)/C=C/C1=CC2=C(Cl)C(=O)C(C)(OC(C)=O)C(=O)C2=CN1C1CCCCN(C(CCC(N)=O)C(=O)O)C1=O (stereo not drawn)
inactive: Potency [1] | Potency [2] | Potency [3] | Potency [4] | Potency [5] | Potency [6]

CC(=O)N[C@H]1CCN(c2ccc(C3=NOC(CN[S+](=O)([O-])C(C)C)C3)cc2F)C1 (stereo partly drawn)
inactive: Potency [1] | Potency [2] | Potency [3] | Potency [4] | Potency [5] | Potency [6]

CN1CCC(c2c[nH]c3ccc(NC(=O)c4ccc(F)cc4)cc23)CC1
inactive: Potency [1] | Potency [2] | Potency [3] | Potency [4] | Potency [5] | Potency [6]

COC1=CC(=O)O[C@@H](CCc2ccccc2)[C@@H]1O
inactive: Potency [1] | Potency [2] | Potency [3] | Potency [4] | Potency [5] | Potency [6]

O=C(OCc1cccc(O)c1O[C@@H]1O[C@H](CO)[C@@H](O)[C@H](O)[C@H]1O)C1(O)C(=O)C2C=CC1C1C=CC(=O)C(O)(C(=O)OCc3cccc(O)c3O[C@@H]3O[C@H](CO)[C@@H](O)[C@H](O)[C@H]3O)C21 (stereo partly drawn)
inactive: activity change, negative = cytotoxicity [1] 0.323% [at 11.6 µM] | activity change, negative = cytotoxicity [2] -13.1% [at 11.6 µM] | activity change, negative = cytotoxicity [3] -3.46% [at 11.6 µM] | activity change, negative = cytotoxicity [4] 4.95% [at 11.6 µM] | activity change, negative = cytotoxicity [5] 1.57% [at 11.6 µM] | activity change, negative = cytotoxicity [6] 2.56% [at 11.6 µM]

CC[C@H](C)[C@@H]1NC(=O)[C@H](Cc2ccc(OC)cc2)NC(=O)CCCSC[C@@H](C(=O)N2CCC[C@H]2C(=O)N[C@@H](CC(C)C)C(=O)NCC(N)=O)NC(=O)[C@H](CC(N)=O)NC(=O)[C@H](CCC(N)=O)NC1=O (Y(Me)IQNCPLG-NH2; linker N-5 via X6)
inactive: Potency [1] | Potency [2] | Potency [3] | Potency [4] | Potency [5] | Potency [6]

CO/N=C(/C(=O)N[C@@H]1C(=O)N2C(C(=O)O)=C(CSC(=O)c3ccco3)CS[C@H]12)c1csc(N)n1
inactive: Potency [1] | Potency [2] | Potency [3] | Potency [4] | Potency [5] | Potency [6]

NS(=O)(=O)OC[C@@H]1C[C@@H](n2ccc3c(N[C@H]4CCc5ccccc54)ncnc32)C[C@@H]1O
inactive: Potency [1] | Potency [2]
active: Potency [3] 708 nM and 1 µM | Potency [4] 10 µM | Potency [5] 501 nM and 398 nM

CC(=O)Oc1cc2c(s1)CCN([C@H](C(=O)C1CC1)c1ccccc1F)C2
inactive: Potency [1] | Potency [2] | Potency [3] | Potency [4] | Potency [5] | Potency [6]

CCCCCCc1cccc(NC(=O)[C@H](N)CCP(=O)(O)O)c1
inactive: activity change, negative = cytotoxicity [1] 8.47% [at 11.6 µM] | activity change, negative = cytotoxicity [2] 3.38% [at 11.6 µM] | activity change, negative = cytotoxicity [3] 2.71% [at 11.6 µM] | activity change, negative = cytotoxicity [4] -0.133% [at 11.6 µM] | activity change, negative = cytotoxicity [5] -2.84% [at 11.6 µM] | activity change, negative = cytotoxicity [6] 3.09% [at 11.6 µM]

CC(C)(O)C1CCC2(C)C3C(O)C4C(C13)C42CO (stereo not drawn)
inactive: Potency [1] | Potency [2] | Potency [3] | Potency [4] | Potency [5] | Potency [6]

C=CC(C)(C)C12CC3C(=O)NC(Cc4cnc[nH]4)C(=O)N3C1Nc1ccccc12 (stereo not drawn)
inactive: Potency [1] | Potency [2] | Potency [3] | Potency [4] | Potency [5] | Potency [6]
